The test system of test [1] is Staphylococcus aureus. The note with it: Concentration 32 ug.mL-1;; ASSAY_TEST Inhibition of Bacterial Growth; detection method Absorption (OD600); MEDIA CAMHB; plate type 384well; NBS; CORNING #3640; time 18 hr.
Test [2] relates to Escherichia coli. The note with it: Concentration 32 ug.mL-1;; ASSAY_TEST Inhibition of Bacterial Growth; detection method Absorption (OD600); MEDIA CAMHB; plate type 384well; NBS; CORNING #3640; time 18 hr.

Potency and affinity values are given separately.

Here are results for 35 molecules from ChEMBL document CHEMBL4513146, “CO-ADD screening of Karazin Kharkiv National University (Ukraine) compounds”.

For orientation: Inhibition means the change of the read-out against control, counted positive when it falls.

With `CCCCc1ccc(NC(=O)Cn2nc3c(N4CCN(c5ccccc5C)CC4)nccn3c2=O)cc1`, the figures for the Inhibition in test [1] and in test [2] were 0.53% and -13.2%, respectively.

For `Cc1cc(C)cc(NC(=O)Cn2nc3ccc(SC(C)(C)C)nn3c2=O)c1`, the Inhibition in test [1] was 9.02%; in test [2], -2.5%.

Consider `COc1ccc(CNC(=O)Cn2nc3c(N4CC(C)CC(C)C4)nccn3c2=O)cc1` (stereo not given), for which the Inhibition in test [1] is listed as 7.67%; in test [2] it was -5.82%.

In the case of `Cc1nnc2ccc(S(=O)(=O)N(Cc3ccc(F)cc3)c3ccc(Cl)cc3)cn12`, the Inhibition in test [1] is given as 3.43%; in test [2] it was -7.02%.

As to `CC(C)Sc1ccc2nn(CC(=O)Nc3ccc(Cl)cc3F)c(=O)n2n1`, the Inhibition in test [1] is on record as 9.58%; in test [2] it was -1.02%.

For the molecule `Cc1ccc(Sc2nccn3c(=O)n(CC(=O)Nc4c(C)cc(C)cc4C)nc23)c(C)c1`, the Inhibition in test [1] is given as 17.35%; in test [2], 1.82%.

Consider `Cc1cc(C)cc(Nc2nc(C)cc3nn(CC(=O)N(C)c4cccc(C)c4)c(=O)n23)c1`, for which the Inhibition in test [1] is on record as 5.67%; in test [2], -3.82%.

For `Cc1cc(C)c(NC(=O)Cn2nc3c(N4CCCC(C)C4)nccn3c2=O)c(C)c1` (stereo not given), the Inhibition is on record as -1.28% in test [1] and -2.83% in test [2].

With `COc1ccc(-c2cc3c4nnc(CCC(=O)NCc5ccc6c(c5)OCO6)n4ccn3n2)cc1`, the Inhibition in test [1] is reported as -1.19%; in test [2], 5.34%.

Regarding `Cc1cccc(NC(=O)Cn2nc3ccc(-c4ccc(C)c(C)c4)nn3c2=O)c1`, the Inhibition in test [1] was -13.22%; in test [2] it was -14.87%.

Regarding `O=C(Cn1nc2c(Sc3cccc(F)c3)nccn2c1=O)Nc1ccc(F)c(Cl)c1`, the Inhibition in test [1] was -0.79%; in test [2] it was -15.42%.

Consider `Cc1cc2nn(CC(=O)Nc3ccc(F)cc3C)c(=O)n2c(Nc2ccc(F)cc2)n1`, for which the Inhibition in test [1] is recorded as 9.22%; in test [2] it was -3.34%.

Regarding `COc1cccc(Oc2nccn3c(=O)n(CC(=O)Nc4ccccc4C(F)(F)F)nc23)c1`, the Inhibition in test [1] is reported as 13.2%; in test [2] it was -0.25%.

As for `CCc1cccc(NC(=O)CSc2nnc3c(=O)n(-c4cccc(OC)c4)ccn23)c1`, the Inhibition in test [1] is reported as 9.81%; in test [2], -1.21%.

On to `O=C(CSc1nnc2c(=O)n(-c3ccccc3)ccn12)Nc1ccc2c(c1)OCO2`, for which the Inhibition is listed as 8.51% in test [1] and -2.5% in test [2].

As to `COc1cccc(NC(=O)Cn2nc3c(Sc4ccccc4)nccn3c2=O)c1`, the Inhibition in test [1] was determined as 6.76%; in test [2], 0.48%.

Take `Cc1cccc(NC(=O)Cn2nc3ccc(-c4ccccc4)nn3c2=O)c1`: the values for the Inhibition in test [1] and in test [2] were 1.55% and -5.19%, respectively.

For `Cc1ccc2c(c1)N(C(=O)Cn1nc3ccc(SCc4ccc(Cl)cc4)nn3c1=O)CCO2`, the Inhibition in test [1] is reported as 2.18%; in test [2], -5.63%.

On to `Cc1nnc2c(S(=O)(=O)N(Cc3ccccc3F)c3ccc(C(C)C)cc3)cccn12`, for which the results for the Inhibition in test [1] and in test [2] were 11.33% and -2.7%, respectively.

Regarding `O=C(Cn1nc2ccc(SCc3ccc(Cl)cc3)nn2c1=O)Nc1ccc2c(c1)CCC2`, the Inhibition in test [1] is reported as 2.54%; in test [2], -5.73%.

In the case of `O=C(Cn1nc2ccc(Sc3cccc(F)c3)nn2c1=O)Nc1cccc(Cl)c1`, the results for the Inhibition in test [1] and in test [2] were -0.09% and -4.86%, respectively.

Regarding `O=C(Cn1nc2c3sc(N4CCCC4)nc3ncn2c1=O)Nc1ccc(C(F)(F)F)cc1`, the Inhibition in test [1] is 13.19%; in test [2] it was -0.19%.

Regarding `CCOc1ccc(C(=O)CSc2nnc3c(=O)n(-c4ccc(OCC)cc4)ccn23)cc1`, the Inhibition came to 18.9% in test [1] and 1.24% in test [2].

As for `CCOC(=O)c1ccc(NC(=O)Cn2nc3c(N4CCOCC4)nccn3c2=O)cc1`, the values for the Inhibition in test [1] and in test [2] were 2.06% and -3.52%, respectively.

On to `CCc1ccccc1Sc1nccn2c(=O)n(CC(=O)Nc3ccc(C)cc3C)nc12`, for which the Inhibition was 10.48% in test [1] and -10.9% in test [2].

As for `COc1ccc(-c2cc3c4nnc(SCC(=O)Nc5cccc(C#N)c5)n4ccn3n2)cc1`, the results for the Inhibition in test [1] and in test [2] were 1.06% and -0.96%, respectively.

As to `Cc1cc2nn(CC(=O)N3CCCc4ccccc43)c(=O)n2c(Nc2ccc(F)cc2)n1`, the values for the Inhibition in test [1] and in test [2] were 6.5% and -0.15%, respectively.

With `Cc1ccc(NC(=O)Cn2nc3c(N4CCOCC4)nccn3c2=O)cc1F`, the results for the Inhibition in test [1] and in test [2] were 9.97% and 2.81%, respectively.

On to `COc1ccc(NC(=O)Cn2nc3c4cc(-c5ccc(F)cc5)nn4ccn3c2=O)c(OC)c1`, for which the results for the Inhibition in test [1] and in test [2] were 8.82% and -0.75%, respectively.

For the molecule `COc1ccc(NC(=O)Cn2nc3c(Sc4ccccc4)nccn3c2=O)cc1Cl`, the Inhibition in test [1] is listed as -4.6%; in test [2] it was -4.12%.

For `CCC(C)NC(=O)Cn1nc2n(Cc3cccs3)c(=O)c3sccc3n2c1=O` (stereo not given), the Inhibition in test [1] was 3.01%; in test [2], -5.74%.

As to `O=C(CSc1nnc2c3cc(-c4ccc(F)cc4)nn3ccn12)Nc1ccccc1C(F)(F)F`, the values for the Inhibition in test [1] and in test [2] were -6.75% and -13.58%, respectively.

On to `O=C(Cn1nc2ccc(-c3ccc(Cl)cc3)nn2c1=O)Nc1ccccc1`, for which the Inhibition in test [1] is -4.65%; in test [2] it was -11.42%.

In the case of `Cc1nnc2ccc(S(=O)(=O)N(Cc3cccc(F)c3)c3cc(F)cc(F)c3)cn12`, the Inhibition in test [1] is 9.82%; in test [2] it was -6.06%.

Take `Cc1cccc(C)c1NC(=O)Cn1c(=O)c2nnc(C(C)C)n2c2ccccc21`: the Inhibition in test [1] turned out to be 9.36%; in test [2] it was 1.82%.
